Source: the supplement of paper PMC12669032

test system: Akkermansia muciniphila; test: growth AUC relative to DMSO control (median of replicates) (fraction); higher = more growth (less inhibition), active = hit call of the paper; settings: 20 µM; 24 h;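 active = AUC reduced over 20% with Padj below 0.05 in at least 2 of 3 replicates; inactive = otherwise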
Method in brief: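 Gut bacterial monocultures were grown anaerobically at 37 °C in mGAM, starting at OD600 0.05, with 20 µM compound (1% DMSO) in round-bottom 96-well plates under pierced gas-permeable seals. OD600 was read hourly for 24 h. Area under the growth curve (minimum OD set to 0) was normalised to the plate median of DMSO controls, or to row and column medians on the industrial chemical plate. The value is the median of three biological replicates grown on separate days.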

Growth AUC, inactive:
O=C(O)Cc1c(Cl)ccc(Cl)c1Cl 0.95
COc1cc(OC)c(Cl)cc1N 0.954
O=S(Cc1ccc(Cl)cc1)c1ccc(Cl)cc1 (centres undefined) 0.934
Cc1cc(C)c(C2=C(O)C3(CCCC3)OC2=O)c(C)c1 1.01
CN(C)C(=O)c1cccnc1S(N)(=O)=O 1.05
CCCN(CCOc1c(Cl)cc(Cl)cc1Cl)C(N)=O 0.911
Cc1nn(C)c(OCC(=O)c2ccccc2)c1C(=O)c1ccc(Cl)cc1Cl 1.04
CC(C)(C)Nc1nc(N)nc(Cl)n1 1.06
COC(=O)c1c(Cl)nn(C)c1S(=O)(=O)NC(=O)Nc1nc(OC)cc(OC)n1 0.984
[S] 1.05
CCCCCCCCc1c(CC)nc2ncnn2c1N 1.05
Cn1cc(C(=O)Nc2ccccc2-c2cc(F)c(F)c(F)c2)c(C(F)F)n1 0.832
CCCOc1nc2ccc(I)cc2c(=O)n1CCC 0.956
CNc1nc(NC(C)C)nc(SC)n1 0.806
CC(C)(C)[C@@H](O)[C@@H](Cc1ccc(Cl)cc1)n1cncn1 (mixture of isomers) 1.1
Cc1ccc2c(c1)[C@H](Nc1nc(N)nc(C(C)F)n1)[C@@H](C)C2 (some centres undefined) 0.985
CCN(CC)c1nc(C)cc(=O)[nH]1 1.08
Clc1ccc(C(c2ccccc2Cl)C(Cl)Cl)cc1 (centres undefined) 1.21
CSc1nc(NC2CC2)nc(NC(C)(C)C)n1 0.845
CCc1cccc(C)c1N(C(=O)C(=O)O)[C@@H](C)C(=O)O 1.17
CCNc1nc(NC(C)(C)C)[nH]c(=O)n1 1
CC(C)N(C(=O)C(=O)O)c1ccccc1 1.01
Cc1nn(C)c(F)c1C(=O)Nc1ccccc1C(C)CC(C)C (centres undefined) 0.94
CC(C)c1cc(Oc2ccccc2)cc(C(C)C)c1NC(=S)NC(C)(C)C 0.863
CCCCOCCOC(=O)COc1ccc(Cl)cc1Cl 1.09
CCOC(=O)C(C)Oc1ccc(Oc2nc3ccc(Cl)cc3o2)cc1 (racemic) 1.1
C/C=C/C(=O)Oc1c(C(C)CCCCCC)cc([N+](=O)[O-])cc1[N+](=O)[O-] (mixture of isomers) 1
c1ccc2c(c1)Cc1ccccc1-2 1.04
CC(C)(C)C(O)/C(=C\c1ccc(Cl)cc1)n1cncn1 (centres undefined) 1.05
Oc1ccccc1 1.08
Cc1c(Br)c2ccc(F)cc2n1S(=O)(=O)c1ncn(S(=O)(=O)N(C)C)n1 0.998
NC(Cn1cncn1)C(=O)O (centres undefined) 0.948
CCCCC(CC)COC(=O)COc1ccc(Cl)cc1C (centres undefined) 1.15
c1ccc(CNc2ncnc3nc[nH]c23)cc1 1.07
CON=C(Cc1cccnc1)c1ccc(Cl)cc1Cl 1.06
COC(=O)Cc1cccc2ccccc12 1.01
CC1(C)C(=O)Oc2ccc(OS(C)(=O)=O)cc21 1.03
CN(C)c1ccc(N=NS(=O)(=O)[O-])cc1.[Na+] 1.03
CCOC(=O)Cn1c(=O)sc2cccc(Cl)c21 0.779
